# According to the supplement of paper PMC4466140:
# B1: unnamed (peptide)
# chain: WRPRIVPILPYITRL
# B2: unnamed (peptide)
# chain: EQEEIAPSLPSRNSI
# Legend:
# Assay in all cases: SPOT peptide array binding signal intensity (averaged, normalized) (arbitrary units (background-subtracted, floor 0; scale differs between SH3 domains)); higher = stronger binding of the SH3 domain to the peptide
# AgAbp1 = molecular target: AgAbp1
# Method in brief: (§1)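 Detection of bound protein relied on anti-GST antibody, an HRP anti-mouse secondary and luminol, with imaging and quantification in Genespotter. The bound protein was GST-fused SH3 domains from four yeast species, incubated at 10 μg/ml overnight at 4°C in TBS-based blocking buffer on cellulose membranes carrying synthetic 15-mer peptides with cysteines replaced by serines. Binding signal is normalized, background-subtracted spot intensity averaged over replicates, in arbitrary units that differ between domains.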
# AgBbc1 = molecular target: AgBbc1
# Method in brief: as §1
# AgBem1-D1 = molecular target: AgBem1-D1
# Method in brief: as §1
# AgBzz1-D1 = molecular target: AgBzz1-D1
# Method in brief: as §1
# AgBzz1-D2 = molecular target: AgBzz1-D2
# Method in brief: as §1
# AgCyk3 = molecular target: AgCyk3
# Method in brief: as §1
# AgFus1 = molecular target: AgFus1
# Method in brief: as §1
# AgHof1 = molecular target: AgHof1
# Method in brief: as §1
# AgHse1 = molecular target: AgHse1
# Method in brief: as §1
# AgLsb1 = molecular target: AgLsb1
# Method in brief: as §1
# AgLsb4 = molecular target: AgLsb4
# Method in brief: as §1
# AgMyo5 = molecular target: AgMyo5
# Method in brief: as §1
# AgNbp2 = molecular target: AgNbp2
# Method in brief: as §1
# AgRvs167 = molecular target: AgRvs167
# Method in brief: as §1
# AgSho1 = molecular target: AgSho1
# Method in brief: as §1
# AgSla1-D1-D2 = molecular target: AgSla1-D1-D2
# Method in brief: as §1
# AgSla1-D3 = molecular target: AgSla1-D3
# Method in brief: as §1
# CaAbp1-D1 = molecular target: CaAbp1-D1
# Method in brief: as §1
# CaAbp1-D2 = molecular target: CaAbp1-D2
# Method in brief: as §1
# CaBbc1 = molecular target: CaBbc1
# Method in brief: as §1
# CaBem1-D1 = molecular target: CaBem1-D1
# Method in brief: as §1
# CaBzz1-D1 = molecular target: CaBzz1-D1
# Method in brief: as §1
# CaBzz1-D2 = molecular target: CaBzz1-D2
# Method in brief: as §1
# CaCyk3 = molecular target: CaCyk3
# Method in brief: as §1
# CaFus1 = molecular target: CaFus1
# Method in brief: as §1
# CaHof1 = molecular target: CaHof1
# Method in brief: as §1
# CaHse1 = molecular target: CaHse1
# Method in brief: as §1
# CaLsb1 = molecular target: CaLsb1
# Method in brief: as §1
# CaLsb4 = molecular target: CaLsb4
# Method in brief: as §1
# CaMyo5 = molecular target: CaMyo5
# Method in brief: as §1
# CaNbp2 = molecular target: CaNbp2
# Method in brief: as §1
# CaRvs167 = molecular target: CaRvs167
# Method in brief: as §1
# CaRvs167-3 = molecular target: CaRvs167-3
# Method in brief: as §1
# CaSho1 = molecular target: CaSho1
# Method in brief: as §1
# CaSla1-D1-D2 = molecular target: CaSla1-D1-D2
# Method in brief: as §1
# CaSla1-D3 = molecular target: CaSla1-D3
# Method in brief: as §1
# ScAbp1 = molecular target: ScAbp1
# Method in brief: as §1
# ScBbc1 = molecular target: ScBbc1
# Method in brief: as §1
# ScBem1-D1 = molecular target: ScBem1-D1
# Method in brief: as §1
# ScBzz1-D1 = molecular target: ScBzz1-D1
# Method in brief: as §1
# ScBzz1-D2 = molecular target: ScBzz1-D2
# Method in brief: as §1
# ScCyk3 = molecular target: ScCyk3
# Method in brief: as §1
# ScFus1 = molecular target: ScFus1
# Method in brief: as §1
# ScHof1 = molecular target: ScHof1
# Method in brief: as §1
# ScHse1 = molecular target: ScHse1
# Method in brief: as §1
# ScLsb1 = molecular target: ScLsb1
# Method in brief: as §1
# ScLsb2 = molecular target: ScLsb2
# Method in brief: as §1
# ScLsb3 = molecular target: ScLsb3
# Method in brief: as §1
# ScLsb4 = molecular target: ScLsb4
# Method in brief: as §1
# ScMyo3 = molecular target: ScMyo3
# Method in brief: as §1
# ScMyo5 = molecular target: ScMyo5
# Method in brief: as §1
# ScNbp2 = molecular target: ScNbp2
# Method in brief: as §1
# ScPex13 = molecular target: ScPex13
# Method in brief: as §1
# ScRvs167 = molecular target: ScRvs167
# Method in brief: as §1
# ScSho1 = molecular target: ScSho1
# Method in brief: as §1
# ScSla1-D1-D2 = molecular target: ScSla1-D1-D2
# Method in brief: as §1
# ScSla1-D3 = molecular target: ScSla1-D3
# Method in brief: as §1
# SpAbp1-D1 = molecular target: SpAbp1-D1
# Method in brief: as §1
# SpBbc1 = molecular target: SpBbc1
# Method in brief: as §1
# SpBzz1-D1 = molecular target: SpBzz1-D1
# Method in brief: as §1
# SpBzz1-D2 = molecular target: SpBzz1-D2
# Method in brief: as §1
# SpCyk3 = molecular target: SpCyk3
# Method in brief: as §1
# SpHof1 = molecular target: SpHof1
# Method in brief: as §1
# SpHof1-2 = molecular target: SpHof1-2
# Method in brief: as §1
# SpHof1-3 = molecular target: SpHof1-3
# Method in brief: as §1
# SpHse1 = molecular target: SpHse1
# Method in brief: as §1
# SpLsb1 = molecular target: SpLsb1
# Method in brief: as §1
# SpLsb4 = molecular target: SpLsb4
# Method in brief: as §1
# SpMyo1 = molecular target: SpMyo1
# Method in brief: as §1
# SpNbp2 = molecular target: SpNbp2
# Method in brief: as §1
# SpPex13 = molecular target: SpPex13
# Method in brief: as §1
# SpRvs167 = molecular target: SpRvs167
# Method in brief: as §1
# SpSla1-D1-D2 = molecular target: SpSla1-D1-D2
# Method in brief: as §1
# SpSla1-D3 = molecular target: SpSla1-D3
# Method in brief: as §1
binder,measurement,setting,value
B1,SPOT peptide array binding signal intensity,AgAbp1,6
same,SPOT peptide array binding signal intensity,AgBbc1,13.5
same,SPOT peptide array binding signal intensity,AgBem1-D1,108
same,SPOT peptide array binding signal intensity,AgBzz1-D1,11
same,SPOT peptide array binding signal intensity,AgBzz1-D2,7.5
same,SPOT peptide array binding signal intensity,AgCyk3,9
same,SPOT peptide array binding signal intensity,AgFus1,90
same,SPOT peptide array binding signal intensity,AgHof1,132
same,SPOT peptide array binding signal intensity,AgHse1,434
same,SPOT peptide array binding signal intensity,AgLsb1,11
same,SPOT peptide array binding signal intensity,AgLsb4,22
same,SPOT peptide array binding signal intensity,AgMyo5,2.5
same,SPOT peptide array binding signal intensity,AgNbp2,140
same,SPOT peptide array binding signal intensity,AgRvs167,2
same,SPOT peptide array binding signal intensity,AgSho1,17
same,SPOT peptide array binding signal intensity,AgSla1-D1-D2,6.5
same,SPOT peptide array binding signal intensity,AgSla1-D3,4
same,SPOT peptide array binding signal intensity,CaAbp1-D1,109
same,SPOT peptide array binding signal intensity,CaAbp1-D2,92.5
same,SPOT peptide array binding signal intensity,CaBbc1,58.8
same,SPOT peptide array binding signal intensity,CaBem1-D1,22
same,SPOT peptide array binding signal intensity,CaBzz1-D1,49.5
same,SPOT peptide array binding signal intensity,CaBzz1-D2,24.2
same,SPOT peptide array binding signal intensity,CaCyk3,29.5
same,SPOT peptide array binding signal intensity,CaFus1,460
same,SPOT peptide array binding signal intensity,CaHof1,2
same,SPOT peptide array binding signal intensity,CaHse1,32
same,SPOT peptide array binding signal intensity,CaLsb1,3.5
same,SPOT peptide array binding signal intensity,CaLsb4,56
same,SPOT peptide array binding signal intensity,CaMyo5,1.5
same,SPOT peptide array binding signal intensity,CaNbp2,574
same,SPOT peptide array binding signal intensity,CaRvs167,54
same,SPOT peptide array binding signal intensity,CaRvs167-3,56
same,SPOT peptide array binding signal intensity,CaSho1,298
same,SPOT peptide array binding signal intensity,CaSla1-D1-D2,6
same,SPOT peptide array binding signal intensity,CaSla1-D3,2
same,SPOT peptide array binding signal intensity,ScAbp1,17
same,SPOT peptide array binding signal intensity,ScBbc1,4.25
same,SPOT peptide array binding signal intensity,ScBem1-D1,1
same,SPOT peptide array binding signal intensity,ScBzz1-D1,1.5
same,SPOT peptide array binding signal intensity,ScBzz1-D2,15.5
same,SPOT peptide array binding signal intensity,ScCyk3,33
same,SPOT peptide array binding signal intensity,ScFus1,75
same,SPOT peptide array binding signal intensity,ScHof1,365
same,SPOT peptide array binding signal intensity,ScHse1,636
same,SPOT peptide array binding signal intensity,ScLsb1,32.5
same,SPOT peptide array binding signal intensity,ScLsb2,7
same,SPOT peptide array binding signal intensity,ScLsb3,148
same,SPOT peptide array binding signal intensity,ScLsb4,18.5
same,SPOT peptide array binding signal intensity,ScMyo3,2
same,SPOT peptide array binding signal intensity,ScMyo5,0.5
same,SPOT peptide array binding signal intensity,ScNbp2,224
same,SPOT peptide array binding signal intensity,ScPex13,1
same,SPOT peptide array binding signal intensity,ScRvs167,251
same,SPOT peptide array binding signal intensity,ScSho1,182
same,SPOT peptide array binding signal intensity,ScSla1-D1-D2,≤ 0
same,SPOT peptide array binding signal intensity,ScSla1-D3,≤ 0
same,SPOT peptide array binding signal intensity,SpAbp1-D1,36
same,SPOT peptide array binding signal intensity,SpBbc1,7
same,SPOT peptide array binding signal intensity,SpBzz1-D1,179
same,SPOT peptide array binding signal intensity,SpBzz1-D2,1.5
same,SPOT peptide array binding signal intensity,SpCyk3,10
same,SPOT peptide array binding signal intensity,SpHof1,14.5
same,SPOT peptide array binding signal intensity,SpHof1-2,18.5
same,SPOT peptide array binding signal intensity,SpHof1-3,328
same,SPOT peptide array binding signal intensity,SpHse1,315
same,SPOT peptide array binding signal intensity,SpLsb1,3
same,SPOT peptide array binding signal intensity,SpLsb4,157
same,SPOT peptide array binding signal intensity,SpMyo1,107
same,SPOT peptide array binding signal intensity,SpNbp2,55.5
same,SPOT peptide array binding signal intensity,SpPex13,6.5
same,SPOT peptide array binding signal intensity,SpRvs167,167
same,SPOT peptide array binding signal intensity,SpSla1-D1-D2,≤ 0
same,SPOT peptide array binding signal intensity,SpSla1-D3,≤ 0
B2,SPOT peptide array binding signal intensity,SpBzz1-D2,1
same,SPOT peptide array binding signal intensity,SpCyk3,≤ 0
same,SPOT peptide array binding signal intensity,SpHof1,1
same,SPOT peptide array binding signal intensity,SpHof1-2,≤ 0
same,SPOT peptide array binding signal intensity,SpHof1-3,0.75
same,SPOT peptide array binding signal intensity,SpHse1,≤ 0
same,SPOT peptide array binding signal intensity,SpLsb1,13
same,SPOT peptide array binding signal intensity,SpLsb4,4140
same,SPOT peptide array binding signal intensity,SpMyo1,≤ 0
same,SPOT peptide array binding signal intensity,SpNbp2,5.5
same,SPOT peptide array binding signal intensity,SpPex13,≤ 0
same,SPOT peptide array binding signal intensity,SpRvs167,450
same,SPOT peptide array binding signal intensity,SpSla1-D1-D2,2
same,SPOT peptide array binding signal intensity,SpSla1-D3,1
